In PubChem BioAssay (Tox21):
Results filed as inconclusive are left out. A number with no mark means an inactive call. Active and inactive are the calls of the source. Calls come from the whole dose curve; as a rule, active = well fitted inhibition curve with a large enough effect in the signal ratio in the repeat runs (not every such curve was filed as active); inconclusive = weak or mixed curves, or effect the other way; inactive = no such curve, though single readings can be large or run the other way; the % refers to the signal ratio.

Biological target: Vitamin D3 receptor (Homo sapiens) (UniProt P11473)
Sequence (P11473 whole entry, looked up): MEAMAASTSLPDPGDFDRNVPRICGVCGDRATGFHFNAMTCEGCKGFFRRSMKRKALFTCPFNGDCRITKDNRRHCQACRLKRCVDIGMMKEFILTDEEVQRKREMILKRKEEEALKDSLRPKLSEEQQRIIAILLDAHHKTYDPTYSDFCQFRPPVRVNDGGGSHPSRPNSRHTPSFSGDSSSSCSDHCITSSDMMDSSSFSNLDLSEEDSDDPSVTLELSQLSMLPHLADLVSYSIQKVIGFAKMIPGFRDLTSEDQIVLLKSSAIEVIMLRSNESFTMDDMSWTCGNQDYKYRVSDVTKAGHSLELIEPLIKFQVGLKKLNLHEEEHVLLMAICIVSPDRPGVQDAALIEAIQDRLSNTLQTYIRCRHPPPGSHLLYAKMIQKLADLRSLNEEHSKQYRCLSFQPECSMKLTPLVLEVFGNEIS
Assay: qHTS assay to identify small molecule antagonists of the vitamin D receptor (VDR) signaling pathway (AID 743223)
Conditions: VDR-UAS-bla HEK293T, beta-lactamase FRET ratio, 16 h; series mostly up to 61 µM; activity change, negative = inhibition: at the top concentration
Source text: U.S. Tox21 Program National Center for Advancing Translational Sciences [NCATS] NIH Chemical Genomics Center [NCGC] U.S. Environmental Protection Agency [EPA] National Institutes of Environmental Health Sciences [NIEHS] National Toxicology Program [NTP] U.S. Food and Drug Administration [FDA] Tox21 Assay Overview: The vitamin D receptor (VDR), a member of nuclear hormone receptor superfamily, plays a critical role in calcium homeostasis and bone metabolism. It is also involved in cell differentiation and growth, and thrombogenicity.
Tox21 Assay Protocol Summary: VDR-bla cells were dispensed at 2,000 cells/5 uL of assay medium per well into black wall/clear-bottom 1536-well plates using a Multidrop Combi (Thermo Fisher Scientific, Waltham, MA) dispenser. After the assay plates were incubated at a 37C and 5% CO2 for 4 h, 23 nL of compounds dissolved in DMSO, positive controls or DMSO only was transferred to the assay plate by a Pintool station (Kalypsys, San Diego, CA), followed by addition of 1 uL of 1alpha, 25-Dihydroxy Vitamin D3 (3 nM, final concentration in the wells) using a Bioraptr Flying Reagent Dispenser (FRD) workstation (Beckman Coulter, Indianapolis, IN). The plates were incubated at 37C and 5% CO2 for 16 h, and then 1 uL of LiveBLAzerTM B/G FRET substrate was added using a Bioraptr FRD. The plates were incubated at room temperature for 2 h and fluorescence intensity was measured by an Envision plate reader (PerkinElmer, Shelton, CT).
% is set by controls: 0 for no effect and ±100 for the full control effect; potency is the fitted concentration of half-maximal effect.

SMILES | activity change, negative = inhibition | Potency
OC1CCC(C2CCCCC2)CC1 (stereo not given) | -4.29% | –
COc1cc(/C=C/c2ccccc2)oc(=O)c1 | -0.43% [at 78.8 µM] | –
Cc1c(C)c2c(c(C)c1O)CC[C@@](C)(CCC[C@H](C)CCC[C@H](C)CCCC(C)C)O2 | 8.55% [at 78.8 µM] | –
CC1(C)CCC[C@]2(C)[C@H]3CCO[C@]3(C)CC[C@@H]12 | -17.7% | –
COc1cc(S(=O)(=O)O)c(C)cc1N=Nc1c(O)ccc2cc(S(=O)(=O)O)ccc12 | -0.433% | –
CCCCOC(=O)CO | -2.88% | –
CCC(CC)C(C)CCOC(C)=O (stereo not given) | 20.1% | –
CC1=Nc2ccccc2C1(C)C | -0.115% | –
CN1CCN2c3ccccc3Cc3ccccc3C2C1 (stereo not given) | -9.54% | –
Oc1c(I)cc(Cl)c2cccnc12 | – | 8.69 µM (active)
CN(C)[C@@H](CCOc1cccc2ccccc12)c1ccccc1 | -28.5% | –
Cc1ccc(O)c(O)c1 | -28.9% | –
C=CC(=O)Nc1cc2c(Nc3ccc(F)c(Cl)c3)ncnc2cc1OCCCN1CCOCC1 | -13.5% | –
CC(C)(C)c1ccc(C(O)CCCN2CCC(C(O)(c3ccccc3)c3ccccc3)CC2)cc1 (stereo not given) | -5.05% | –
Cc1c(C)c2c(c(C)c1OC(=O)c1cccnc1)CC[C@@](C)(CCC[C@H](C)CCC[C@H](C)CCCC(C)C)O2 | -2.97% | –
C=CC(C)(CCC=C(C)C)OC=O (stereo not given) | 7.28% | –
C=CCCC(=O)/C=C/C1C(C)=CCCC1(C)C (stereo not given) | -2.49% | –
[Cl][Pt-2]([Cl])([Cl])[Cl] | -1.75% [at 78.8 µM] | –
CCCCCCCCCCCCCC[N+](C)(C)Cc1ccccc1 | – | 44.3 µM (active)
COc1ccc(NC(=O)CC(C)=O)cc1 | 6.75% | –

SMILES | activity change, negative = inhibition | Potency
Cc1cccc2cccnc12 | 12.4% | –
CN1CCN(Cc2cc(-c3ccc4[nH]c(=O)oc4c3)co2)[C@@H](c2ccc(F)cc2)C1 | -7.61% | –
O=C(O)c1ccc2cc(C(=O)O)ccc2c1 | 3.42% [at 78.8 µM] | –
CC[N+](CC)(CC)CCOC(=O)C(C1CCCC1)C1CCCC1 | 9.07% | –
CCCCC(CC)COC(=O)CCCCC(=O)OCc1ccccc1 (stereo not given) | -0.459% | –
O=c1[nH]c2ccccc2n1CCCN1CCN(C(c2ccccc2)c2ccccc2)CC1 | -2.53% | –
C[C@H]1NCc2cc(-c3ccc4c(=O)c(C(=O)O)cn(C5CC5)c4c3OC(F)F)ccc21 | 21.3% [at 28.5 µM] | –
CC(C)Cn1cnc2c(N)nc3ccccc3c21 | -1.76% [at 28.5 µM] | –
NC(=S)NC(N)=S | 6.01% | –
C[Si](Cl)(c1ccccc1)c1ccccc1 | -9.51% | –
COc1cc(C)ccc1O | -13.3% | –
CC(=O)CC(=O)Nc1ccc(S(=O)(=O)O)cc1 | -2.07% | –
Cc1cccc(C(=O)O)c1O | 18.9% | –
CC/C=C\CCCCCO | 2.37% | –
OC/C=C/CO | -6.34% | –
Nc1ccc(C(=O)O)c(O)c1 | 1.05% | –
c1ccsc1 | 1.29% | –
CCCCN(CCCC)CC(O)c1cc(Cl)cc2c1-c1ccc(Cl)cc1/C2=C/c1ccc(Cl)cc1 (stereo not given) | -13.5% | –
Cc1cccc(C)c1NC(=O)c1ccc(N)cc1 | 2.66% | –
CCOC(=O)Cn1cccc1-c1nc(-c2ccc(OC)cc2)c(-c2ccc(OC)cc2)s1 | 1.18% | –
